This is an account of results in paper PMC5540273 (PLoS ONE, 2017).

“And” between values parts separate entries of the source, which are not always exact repeats. Identical values can stand only once. Like-named read-outs stand apart in the source and are kept apart here.

Some test systems named below: PIM1; PIM2; PIM3; PIP5K1A; PIP5K1C; PIP5K2B; PKMYT1.
What all share (conditions): n = 1
A further assay concerns T1, PIP5K2C.
T1 construct: gene PIP4K2C

A further assay deals with T2, PKAC-alpha.
T2 construct: gene PRKACA

A further assay deals with T3, PKAC-beta.
T3 construct: gene PRKACB

The mark [1] stands for this setting: concentration: 1 μM, replicates: in singlicate.
Setting [2] is: concentration: 1 μM,replicates: in singlicate, 1 µM.
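Note: KINOMEscan kinase panel screen.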

On to `Cc1ccc(C(=O)Nc2ccc(Nc3ccnc4cc(-c5ccccn5)ccc34)cc2O)cc1.Cl` [GW440146], for which the “%Inh” value with PIM1 (setting [1]) is recorded as 16%; in the assay on PIM2 (setting [1]) it was 0%; in the assay with PIM3 (setting [1]) it was 12%; in the assay on PIP5K1A (setting [1]) it was 35%; with PIP5K1C (setting [1]) it was 0%; in the assay on PIP5K2B (setting [1]), 11%. The “%Inh” value with PIP5K2C (setting [1]) is on record as 31%; with PKAC-alpha (setting [1]), 0%; with PKAC-beta (setting [1]) it was 8%; in the assay with PKMYT1 (setting [1]), 0%.

With `Cn1ccc2ncnc(Oc3ccc(NC(=O)Nc4ccccc4)cc3)c21`, the “%Inh” value in the assay on PIM1 (setting [1]) is listed as 8%; in the assay on PIM2 (setting [1]) it was 13%; in the assay on PIM3 (setting [1]) it was 22%; in the assay on PIP5K1A (setting [1]), 0%; in the assay with PIP5K1C (setting [1]), 5%; with PIP5K2B (setting [1]), 5%. For the same compound, the “%Inh” value in the assay with PIP5K2C (setting [1]) turned out to be 1%; in the assay with PKAC-alpha (setting [1]), 16%; in the assay on PKAC-beta (setting [1]), 17%; in the assay with PKMYT1 (setting [1]), 16%.

Consider `Cc1cccc(-c2nc(Nc3ccc4[nH]ncc4c3)c3ccccc3n2)n1` [GW857175], for which the “%Inh” value in the assay on PIM1 (setting [1]) came out at 5%; in the assay with PIM2 (setting [1]), 38%; with PIM3 (setting [1]), 0%; in the assay with PIP5K1A (setting [1]), 0%; in the assay with PIP5K1C (setting [1]), 0%; in the assay with PIP5K2B (setting [1]), 42%. The “%Inh” value came to 0% in the assay with PIP5K2C (setting [1]), 34% with PKAC-alpha (setting [1]), 0% with PKAC-beta (setting [1]) and 19% with PKMYT1 (setting [1]).

Regarding `CC1=C(C(=O)Nc2cc3cn[nH]c3cc2F)C(c2ccc(C(F)(F)F)cc2)CC(=O)N1` (stereo not drawn) [GSK429286], the “%Inh” value with PIM1 (setting [1]) turned out to be 0%; in the assay on PIM2 (setting [1]) it was 0%; in the assay on PIM3 (setting [1]), 0%; with PIP5K1A (setting [1]) it was 0%; with PIP5K1C (setting [1]), 10%; in the assay with PIP5K2B (setting [1]), 17%. Also, the “%Inh” value in the assay on PIP5K2C (setting [1]) is listed as 11%; with PKAC-alpha (setting [1]) it was 45%; in the assay with PKAC-beta (setting [1]), 60%; in the assay on PKMYT1 (setting [1]) it was 17%.

Regarding `CN1C(=O)C(Nc2ccc(Cl)c(C(=O)O)c2)=C(c2ccc(Cl)cc2)C1=O` [SB-404290], the “%Inh” value in the assay on PIM1 (setting [1]) is listed as 0%; with PIM2 (setting [1]) it was 0%; in the assay with PIM3 (setting [1]), 0%; in the assay with PIP5K1A (setting [1]), 11%; in the assay with PIP5K1C (setting [1]), 0%; in the assay with PIP5K2B (setting [1]), 0%. Further, the “%Inh” value in the assay on PIP5K2C (setting [1]) was determined as 0%; in the assay on PKAC-alpha (setting [1]) it was 0%; in the assay on PKAC-beta (setting [1]) it was 4%; in the assay on PKMYT1 (setting [1]), 0%.

Take `CSc1nn2c(=O)cc(N3CCOCC3)nc2n1Cc1cccc(C(F)(F)F)c1C` [GSK2363608]: the “%Inh” value is 0% and 34% in the assay on PIM1 (setting [2]); 0% with PIM2 (setting [1]); 0% and 27% in the assay with PIM3 (setting [2]); 0% in the assay with PIP5K1A (setting [1]); 30% and 0% in the assay on PIP5K1C (setting [2]); 1% and 4% in the assay on PIP5K2B (setting [2]). Besides, the “%Inh” value with PIP5K2C (setting [2]) is 6% and 8%; in the assay with PKAC-alpha (setting [2]) it was 50% and 0%; in the assay with PKAC-beta (setting [2]) it was 64% and 0%; in the assay with PKMYT1 (setting [2]), 13% and 19%.

On to `Cl.O=C(Nc1cccc(-c2nn3ncccc3c2-c2ccnc(Nc3cccnc3)n2)c1)c1c(F)cccc1F` [GSK312879], for which the “%Inh” value with PIM1 (setting [1]) is given as 11%; with PIM2 (setting [1]), 0%; in the assay with PIM3 (setting [1]), 0%; in the assay with PIP5K1A (setting [1]), 2%; with PIP5K1C (setting [1]), 11%; in the assay on PIP5K2B (setting [1]) it was 4%. Also, the “%Inh” value is given as 0% in the assay with PIP5K2C (setting [1]), 14% in the assay on PKAC-alpha (setting [1]), 19% in the assay on PKAC-beta (setting [1]) and 20% with PKMYT1 (setting [1]).

Take `Cc1ccc(NC(=O)Nc2cccc(C(F)(F)F)c2)cc1` [GSK955403]: the “%Inh” value in the assay on PIM1 (1 µM) worked out at 5%; with PIM2 (1 µM), 15%; with PIM3 (1 µM), 21%; in the assay with PIP5K1A (1 µM), 0%; with PIP5K1C (1 µM), 0%; in the assay with PIP5K2B (1 µM), 0%. Moreover, the “%Inh” value in the assay with PIP5K2C (1 µM) stood at 0%; in the assay on PKAC-alpha (1 µM), 14%; in the assay on PKAC-beta (1 µM) it was 14%; with PKMYT1 (1 µM), 0%.

With `CCn1c(-c2ccccn2)nc2cnccc21` [SB-736398], the “%Inh” value worked out at 0% with PIM1 (setting [1]); 0% in the assay on PIM2 (setting [1]); 0% in the assay with PIM3 (setting [1]); 6% in the assay on PIP5K1A (setting [1]); 34% with PIP5K1C (setting [1]); 7% in the assay with PIP5K2B (setting [1]). The “%Inh” value in the assay on PIP5K2C (setting [1]) was found to be 32%; in the assay on PKAC-alpha (setting [1]) it was 92.9%; in the assay on PKAC-beta (setting [1]) it was 6%; in the assay with PKMYT1 (setting [1]) it was 0%.

As to `Cc1cc(N2Cc3ccccc3C2)nc(Nc2ccc(S(=O)(=O)N3CCOCC3)cc2)n1.Cl` [GSK1669917], the “%Inh” value in the assay on PIM1 (setting [1]) was 14%; in the assay with PIM2 (setting [1]) it was 0%; in the assay with PIM3 (setting [1]) it was 0%; in the assay with PIP5K1A (setting [1]) it was 0%; in the assay on PIP5K1C (setting [1]), 75%; with PIP5K2B (setting [1]), 10%. The “%Inh” value with PIP5K2C (setting [1]) amounted to 0%; with PKAC-alpha (setting [1]) it was 0%; in the assay with PKAC-beta (setting [1]), 0%; in the assay on PKMYT1 (setting [1]), 21%.

For the compound `Fc1cccc(COc2nnc(-c3ccc4c(c3)CCO4)o2)c1`, the “%Inh” value stood at 11% in the assay with PIM1 (setting [1]); 8% with PIM2 (setting [1]); 0% in the assay with PIM3 (setting [1]); 31% in the assay with PIP5K1A (setting [1]); 6% in the assay with PIP5K1C (setting [1]); 29% in the assay on PIP5K2B (setting [1]). Besides, the “%Inh” value turned out to be 10% with PIP5K2C (setting [1]), 0% with PKAC-alpha (setting [1]), 0% with PKAC-beta (setting [1]) and 11% in the assay with PKMYT1 (setting [1]).

For `Nc1ncnc2[nH]c(-c3ccccc3)nc12` [AH5015], the “%Inh” value worked out at 0% in the assay with PIM1 (setting [1]); 0% in the assay with PIM2 (setting [1]); 21% in the assay with PIM3 (setting [1]); 0% with PIP5K1A (setting [1]); 29% in the assay with PIP5K1C (setting [1]); 0% with PIP5K2B (setting [1]). Further, the “%Inh” value in the assay on PIP5K2C (setting [1]) came out at 21%; with PKAC-alpha (setting [1]) it was 1%; in the assay with PKAC-beta (setting [1]), 7%; in the assay with PKMYT1 (setting [1]), 0%.

As to `Fc1cc(Cl)ccc1Nc1ccnc2cc(I)ccc12` [GW551191], the “%Inh” value in the assay on PIM1 (setting [1]) turned out to be 22%; with PIM2 (setting [1]), 0%; in the assay on PIM3 (setting [1]), 6%; in the assay with PIP5K1A (setting [1]) it was 0%; with PIP5K1C (setting [1]) it was 30%; in the assay with PIP5K2B (setting [1]) it was 0%. Further, the “%Inh” value is recorded as 10% in the assay with PIP5K2C (setting [1]), 0% in the assay on PKAC-alpha (setting [1]), 0% in the assay on PKAC-beta (setting [1]) and 1% with PKMYT1 (setting [1]).

Consider `Cc1cccc(-c2cc(Nc3ccncc3)c3ccccc3n2)n1` [GSK223675], for which the “%Inh” value turned out to be 23% with PIM1 (setting [1]); 0% with PIM2 (setting [1]); 19% with PIM3 (setting [1]); 0% with PIP5K1A (setting [1]); 25% in the assay on PIP5K1C (setting [1]); 4% in the assay with PIP5K2B (setting [1]). Moreover, the “%Inh” value in the assay on PIP5K2C (setting [1]) was found to be 8%; in the assay on PKAC-alpha (setting [1]) it was 0%; in the assay on PKAC-beta (setting [1]) it was 0%; in the assay with PKMYT1 (setting [1]), 0%.

For `Cn1ccc2ncnc(Oc3ccc(Nc4nc5ccccc5[nH]4)cc3)c21`, the “%Inh” value with PIM1 (setting [1]) was 0%; with PIM2 (setting [1]), 0%; in the assay with PIM3 (setting [1]) it was 0%; in the assay on PIP5K1A (setting [1]) it was 0%; in the assay on PIP5K1C (setting [1]), 25%; with PIP5K2B (setting [1]), 26%. The “%Inh” value with PIP5K2C (setting [1]) was 16%; with PKAC-alpha (setting [1]), 3%; with PKAC-beta (setting [1]) it was 0%; in the assay with PKMYT1 (setting [1]), 18%.

`Cc1csc(-c2nc(Nc3ccncc3)c3ccccc3n2)n1` [GW869640]: the “%Inh” value in the assay on PIM1 (setting [1]) turned out to be 31%; in the assay with PIM2 (setting [1]), 0%; with PIM3 (setting [1]) it was 17%; in the assay with PIP5K1A (setting [1]), 0%; in the assay with PIP5K1C (setting [1]), 29%; in the assay on PIP5K2B (setting [1]) it was 2%. Besides, the “%Inh” value is given as 2% with PIP5K2C (setting [1]), 14% in the assay on PKAC-alpha (setting [1]), 44% in the assay with PKAC-beta (setting [1]) and 16% with PKMYT1 (setting [1]).

Consider `O=S(=O)(c1ccc(-c2ccnc3[nH]ccc23)cc1)N1CCCC1` [GSK846226], for which the “%Inh” value in the assay with PIM1 (setting [1]) worked out at 13%; in the assay with PIM2 (setting [1]), 0%; in the assay with PIM3 (setting [1]), 8%; in the assay on PIP5K1A (setting [1]), 37%; in the assay with PIP5K1C (setting [1]) it was 19%; in the assay on PIP5K2B (setting [1]) it was 0%. The “%Inh” value in the assay with PIP5K2C (setting [1]) amounted to 0%; in the assay on PKAC-alpha (setting [1]), 81%; with PKAC-beta (setting [1]), 71%; in the assay with PKMYT1 (setting [1]), 0%.

Consider `O=C(O)COc1ncnc2cc(-c3ccc4[nH]ncc4c3)sc12`, for which the “%Inh” value is reported as 0% in the assay with PIM1 (setting [1]); 0% in the assay with PIM2 (setting [1]); 7% with PIM3 (setting [1]); 0% with PIP5K1A (setting [1]); 0% in the assay with PIP5K1C (setting [1]); 17% in the assay with PIP5K2B (setting [1]). The “%Inh” value in the assay with PIP5K2C (setting [1]) stood at 0%; in the assay on PKAC-alpha (setting [1]), 0%; with PKAC-beta (setting [1]), 4%; in the assay on PKMYT1 (setting [1]) it was 0%.
